Reference: PubChem BioAssay AID1117283 (Broad Institute, 2014)
Potency and affinity values are given separately. The source made the active and inactive calls.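 How the source made its calls: active means fluorescent signal decreased by at least 40%; inconclusive means no clear call, values can overlap the other calls; inactive means the rest, including activity opposite to the expected direction.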

Test: fibronectin fibrillogenesis inhibitors in fibroblasts, dose response, AH1F cells, Alexa488-fibronectin fluorescence, cherry-pick, set 2 (AID 1117283);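 further: AH1F fibroblasts given Alexa488-labelled fibronectin at 24 nM final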

| Structure (SMILES) | outcome |
| --- | --- |
| C[C@H](CO)N1C[C@H](C)[C@H](CN(C)Cc2ccc(-c3ccccc3)cc2)Oc2ccc(NC(=O)C3CCCCC3)cc2C1=O | inactive |
| Cc1cccc(N2CCN(S(=O)(=O)c3cn(C)cn3)CC2)c1C | inactive |
| N#C[C@H]1[C@@H](c2ccccc2C2=CCCCC2)[C@@H](CO)N1S(=O)(=O)c1ccccc1 | inactive |
| NC(=O)C1=C[C@H](c2coc3ccccc3c2=O)C[C@H](OCCCCO)O1 | inactive |
| Fc1cnc(N2CCN(c3ccccc3)CC2)nc1N1CCN(c2ccccc2)CC1 | inactive |
| C[C@@H]1CN([C@H](C)CO)C(=O)c2cc(NC(=O)CCCN(C)C)ccc2O[C@@H]1CN(C)Cc1ccc(-c2ccccc2)cc1 | inactive |
| C[C@H](CO)N1C[C@H](C)[C@H](CN(C)C(=O)c2cccc(F)c2)Oc2ncc(-c3ccccc3)cc2C1=O | inactive |
| O=C(CCNS(=O)(=O)c1cccc2nonc12)NC1CCCc2ccccc21 (configuration not stated) | inactive |
| CO[C@@H]1CN(C)C(=O)c2ccc(NC(=O)c3ccc(-c4ccccc4)cc3)cc2OC[C@@H](C)NC[C@@H]1C | inactive |
| C[C@H](CO)N1C[C@H](C)[C@@H](CN(C)Cc2ccccc2)Oc2ncc(-c3ccccc3)cc2C1=O | inactive |
| CC(C)CNC(=O)c1coc(=O)c(Br)c1 | inactive |
| Cc1ccc(S(=O)(=O)N2CC[C@@H]3[C@H]2c2cc(-c4cccc(C(=O)N(C)C)c4)ccc2N[C@@H]3CO)cc1 | inactive |
| CCc1ccc(NC(=O)CSc2nnc(-c3ccco3)o2)cc1 | inactive |
| Cc1ccc(Nc2nnc(SCc3ccccc3)s2)cc1 | inactive |
| CN1c2ccc(-c3ccccc3)cc2[C@@H]2[C@@H](CCN2C(=O)CN2CCOCC2)[C@@H]1CO | inactive |
| Cc1ccc([N+](=O)[O-])cc1NC(=O)CN(C(=O)c1ccccc1Cl)C1CCCCC1 | inactive |
| C[C@H]1CN([C@@H](C)CO)C(=O)c2cccc(NC(=O)Nc3ccc(C(F)(F)F)cc3)c2O[C@@H]1CN(C)C(=O)Nc1cccc2ccccc12 | inactive |
| CN1c2ccc(-c3ccccc3)cc2[C@H]2[C@H](CCN2C(=O)CN2CCOCC2)[C@H]1CO | inactive |
| COc1cccc(-c2ccc3c(c2)[C@H]2[C@H](CCN2S(=O)(=O)c2cccc(OC)c2)[C@H](CO)N3)c1 | inactive |

| Structure (SMILES) | outcome |
| --- | --- |
| N#C[C@@H]1[C@@H](c2ccccc2C2=CCCCC2)[C@@H](CO)N1S(=O)(=O)c1ccccc1 | inactive |
| C[C@@H]1CN([C@@H](C)CO)C(=O)c2cccc(NC(=O)Nc3ccc(C(F)(F)F)cc3)c2O[C@@H]1CN(C)C(=O)Nc1cccc2ccccc12 | inactive |
| COc1cccc(CN2CCN(C(=O)c3ccc(-c4ccccc4)cc3)CC2)c1OC | inactive |
| N#C[C@H]1[C@@H](c2ccccc2C2=CCCCC2)[C@H](CO)N1S(=O)(=O)c1ccccc1 | inactive |
| CC(=O)Nc1cccc(-c2ccnc3c2CC(C)(C(=O)Nc2cccc(C(F)(F)F)c2)O3)c1 (configuration not stated) | inactive |
| C[C@@H]1CN([C@H](C)CO)C(=O)c2cccc(NC(=O)Nc3ccc(C(F)(F)F)cc3)c2O[C@@H]1CN(C)C(=O)Nc1cccc2ccccc12 | inactive |
| CCc1nc2c(OCCc3cccc(OC)c3)cccn2c1N(C)C(=O)c1ccc(C)cc1 | inactive |
| CN(C)C(=O)c1ccc(-c2ccc3c(c2)[C@@H]2[C@@H](CCN2C(=O)c2ccc(F)cc2)[C@@H](CO)N3C)cc1 | inactive |
| O=C(Nc1ccccc1F)N1C[C@@H]2[C@H](c3ccccc31)[C@H](CO)N2C(=O)C1CCOCC1 | inactive |
| C[C@H]1CN([C@@H](C)CO)C(=O)c2cc(NC(=O)CCCN(C)C)ccc2O[C@@H]1CN(C)Cc1ccc(-c2ccccc2)cc1 | inactive |
| CS(=O)(=O)N1CCN(c2ccc(NC(=O)c3ccc([N+](=O)[O-])o3)cc2)CC1 | inactive |
| COc1cccc(-c2ccc3c(c2)[C@@H]2[C@@H](CCN2S(=O)(=O)c2cccc(OC)c2)[C@@H](CO)N3)c1 | inactive |
| COC(=O)C[C@H]1CC[C@H]2[C@H](COc3ccc(NC(=O)Cc4cccs4)cc3C(=O)N2C)O1 | inactive |
| O=C(CN1CCCC1)Nc1ccc(Oc2ccc(NC(=O)CN3CCCC3)cc2)cc1 | inactive |
| Cc1ccn2cc(-c3ccc(NC(=O)c4ccco4)cc3)nc2c1 | inactive |
| N#C[C@H]1[C@H](c2ccccc2C2=CCCCC2)[C@H](CO)N1S(=O)(=O)c1ccccc1 | inactive |
| CCOc1cccc(C(=O)Nc2ccc(N(CC)CC)cc2)c1 | inactive |
| c1ccc2[nH]c(SCc3cn4cccnc4n3)nc2c1 | inactive |
